Shown are actives, neighbours in structure and some others; about 3.4% of the full set was active somewhere.
GPR151 activ: activates the human receptor GPR151; Q8TDV0; PathHunter beta-arrestin GPR151 cells, luminescence; 650,000 tested, 1% active; activation, % at 11.2 µM; in the data active means activation above about 4.9%;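 further: 0% = median of compound wells and 100% = cells with positive control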
FBW7 activator: human FBW7 E3 ligase activation, primary screen; Q969H0; AlphaScreen FBW7–phospho-cyclin E peptide binding, activator screen; normalized activity (activation), % at 26.1 µM; 650,000 tested, 0.13% active; in the data active means normalized activity above about 1.9%;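 further: purified mutant Fbw7 with reduced substrate affinity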
TEAD-YAP inh: TEAD-YAP interaction inhibition; AID 1259422; 640,000 tested, 1.4% active; HEK-TIYL cells, TEAD-Gal4/YAP UAS-luciferase luminescence; inhibition, % at 9.12 µM; in the data active means inhibition above about 32%;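 further: 0% = median of test compound wells and 100% = reference inhibitor wells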
MITF primary: blocks human microphthalmia-associated transcription factor; AlphaScreen MITF homodimerization, bead proximity signal; inhibition, % at 2.6 µM; 650,000 tested, 0.91% active; AID 1259374; in the data active means inhibition above about 50%;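 further: 0% = vehicle wells with protein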
Target sequence (O75030 whole entry, looked up): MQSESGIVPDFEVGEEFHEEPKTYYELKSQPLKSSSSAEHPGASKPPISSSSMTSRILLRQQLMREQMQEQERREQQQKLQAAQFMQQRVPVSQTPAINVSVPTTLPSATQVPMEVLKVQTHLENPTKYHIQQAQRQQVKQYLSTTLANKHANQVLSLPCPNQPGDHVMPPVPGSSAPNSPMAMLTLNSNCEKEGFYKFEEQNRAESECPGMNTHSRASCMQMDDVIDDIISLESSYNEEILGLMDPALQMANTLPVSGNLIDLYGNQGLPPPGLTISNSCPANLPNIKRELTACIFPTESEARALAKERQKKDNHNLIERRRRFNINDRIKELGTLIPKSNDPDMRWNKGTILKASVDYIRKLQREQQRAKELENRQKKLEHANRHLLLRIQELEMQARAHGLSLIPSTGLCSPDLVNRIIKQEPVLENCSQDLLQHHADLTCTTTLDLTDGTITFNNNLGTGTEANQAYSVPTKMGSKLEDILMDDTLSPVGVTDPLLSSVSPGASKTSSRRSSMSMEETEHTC
MITF confirm: human MITF inhibition, confirmation; shares compounds with MITF primary; AlphaScreen MITF homodimerization, biotin/His-MITF beads; inhibition, % at 2.6 µM; 4,700 tested, 16% active;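 active means inhibition above a cutoff derived from the DMSO control wells, cut at about 28% in these data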;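 further: 0% = MITF dimer wells with DMSO only; inhibitors lower the bead chemiluminescence by keeping MITF from dimerizing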
AlphaScreen DR: AlphaScreen optical interference, dose response counter-screen; shares compounds with MITF primary; AlphaScreen optical interference counterscreen, cell-free; IC50, µM; 480 tested, 6% active; call rule not given here
AS interf ctr: optically interferes with AlphaScreen signal; shares compounds with MITF primary; LysRS AlphaScreen counterscreen, signal interference, triplicate; inhibition, % at 2.6 µM; 4,700 tested, 7.6% active;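 active means inhibition above a cutoff derived from the DMSO control wells, cut at about 30% in these data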
The depositor's hits bear a star; nt = not tested or not shown.

SMILES	GPR151 activ	FBW7 activator	TEAD-YAP inh	MITF primary	MITF confirm	AS interf ctr	others
COc1ccccc1CN1CCN(Cc2ccccc2[N+](=O)[O-])CC1	0	-1	0	79*	6	11
CCN1C(=O)c2cccc3c(S(=O)(=O)N4CCCc5ccccc54)ccc1c23	1	0	9	-128	nt	nt
COc1ccccc1N1CCN(C2CCCN(S(=O)(=O)c3ccc(C)cc3)C2)CC1 (stereo not drawn)	1	0	1	-6	nt	nt
COc1cccc(CN2CCN(Cc3ccccc3[N+](=O)[O-])CC2)c1OC	-1	-1	-6	61*	21	27
Cn1cccc1CN1CCN(C(=O)c2cccc(F)c2)CC1	3	0	10	27	nt	nt
COc1ccc(CN2CCN(C(=O)c3cccc(Cl)c3)CC2)c(OC)c1	1	0	1	54*	5	16
CC(Oc1ccc2c(c1)OCO2)C(=O)NNC(=O)Nc1cccc(C(F)(F)F)c1 (stereo not drawn)	4	1	10	11	nt	nt
CSc1nnc(COc2ccccc2)n1N	-2	1	3	13	nt	nt
CC(C)OC(=O)Cn1cc(C=O)c2ccccc21	2	1	-18	9	nt	nt
O=C(NC(c1ccccc1)c1ccccn1)C1CCN(C(=O)c2ccccc2)CC1 (stereo not drawn)	-1	1	-5	-1	nt	nt
COc1ccccc1C(NC(=O)c1cc(OC)c(OC)c(OC)c1)c1cc(Cl)c2cccnc2c1O (stereo not drawn)	1	0	1	7	nt	nt
CCOC(=O)c1cc(CC)sc1NC(=O)c1cc([N+](=O)[O-])ccc1Cl	3	0	6	60*	5	7
CC1CCC(=NNc2nc3ccccc3[nH]2)CC1 (stereo not drawn)	1	0	-20	42	nt	nt
CCOc1ccc(/C=C/C(=O)Nc2nc3ccc(S(C)(=O)=O)cc3s2)cc1OC	0	0	-1	73*	-1	2
C1=CC2CC1CC2CN1CCN(Cc2ccncc2)CC1 (stereo not drawn)	1	1	-1	79*	-5	14
C=CCOC(=O)COc1ccc2c(CC)cc(=O)oc2c1	-1	0	-1	76*	8	7
CCC(C)c1ccc(OCCNCCO)cc1 (stereo not drawn)	1	0	-1	56*	-17	-8
COc1ccc(C(=O)/C=C/Nc2ccc(F)cc2F)cc1	-1	1	-33	17	nt	nt
O=C1N[C@@H](Cc2ccc(O)cc2)C(=O)N2CCN(C(=O)NCc3ccccc3)C[C@H]12	-2	0	4	64*	69*	-1	AlphaScreen DR=>6.5
Cc1ccc(CSc2nc3ccccc3c(=O)n2CC2CCCO2)cc1 (stereo not drawn)	-1	0	-8	-8	nt	nt
COc1ccccc1C(=O)NC(=S)Nc1ccccn1	0	0	-56	14	nt	nt
CC(=O)c1cccc(N=Cc2ccc(OC(=O)c3ccccn3)cc2)c1	-2	0	-7	20	nt	nt
O=C(Nc1ccc([N+](=O)[O-])cc1)NC1CCN(Cc2ccccc2)CC1	2	0	3	5	nt	nt
COc1cccc(NC(=O)C(=O)N/N=C(\C)CC(=O)NC2CCCCCCC2)c1	-3	0	-50	3	nt	nt
NS(=O)(=O)c1ccc(CCNC(=O)CSc2nc3cc(C(=O)NCc4ccccc4)ccc3c3nc4ccccc4n23)cc1	1	0	7	-4	nt	nt
SMILES	GPR151 activ	FBW7 activator	TEAD-YAP inh	MITF primary	MITF confirm	AS interf ctr	others
c1ccc(COc2ccc(OCCn3ccnc3)cc2)cc1	1	0	-45	81*	7	2
CCOc1ccc(/C(O)=C2\C(=O)C(=O)N(CCCN(C)C)C2c2ccc(OC)c(OC)c2)c(C)c1 (stereo not drawn)	0	0	13	10	nt	nt
COc1ccccc1C(=O)Nc1cc(C)cn(Cc2ccccc2Cl)c1=O	-1	0	6	-9	nt	nt
COCCn1c(C)nnc1SCC(N)=O	-1	1	16	83*	6	5
COc1ccc(CNC(=O)CN(C)Cc2ccc(C(C)(C)C)cc2)cc1	0	0	0	74*	-21	2
CCOc1ccc(NC(=O)N2CCC(CN3CCCCCC3)CC2)cc1	-1	0	-3	5	nt	nt
COc1cc(OC)c(OC)cc1CN1CCN(Cc2cc(OC)c(OC)cc2OC)CC1	0	0	0	71*	-4	10
O=c1[nH]c(N2CCCC2)nc2c1CCN(Cc1cccc3nccnc13)C2	-1	0	4	12	nt	nt
CC(C)NC(=O)C1CCN(Cc2cccc(OCc3ccccc3)c2)CC1	0	1	5	57*	-10	-6
O=C1CCCN1CCCn1c(=S)[nH]c2cc3ccccc3cc2c1=O	-1	0	1	66*	0	17
CC(C)(C)c1cc(Cl)ccc1OCCn1ccnc1	0	1	-3	74*	5	11
O=C(CSc1nc2[nH]ncc2c(=O)n1-c1ccc(Cl)cc1)NCc1cccs1	0	0	13	14	nt	nt
Cc1ccc(-c2c(C(=O)Nc3ccc4c(c3)OCCO4)oc(=O)c3ccccc23)cc1	1	0	-4	3	nt	nt
COc1cc(CN(C)CCN(C)C)cc(OC)c1	-1	0	-3	64*	1	-1
O=C(CCCn1c(=S)[nH]c2ccccc2c1=O)N1CCOCC1	1	0	1	114*	1	0
COc1ccc(CCNC(=O)CCCCCn2c(SCc3c(F)cccc3Cl)nc3ccsc3c2=O)cc1OC	-2	0	3	7	nt	nt
COc1ccc(C(=O)N2CCN(Cc3cccc(Cl)c3)CC2)cc1OC	-2	0	-3	51*	5	12
CCOC(=O)C1=C(C)N=c2s/c(=C\c3ccc(-c4ccccc4)o3)c(=O)n2C1c1ccccc1OC(C)C (stereo not drawn)	2	0	-1	-5	nt	nt
CCOC(=O)c1sc2nc(SCc3cc(C(C)=O)ccc3OC)n(CC3CCCO3)c(=O)c2c1C (stereo not drawn)	1	0	4	-13	nt	nt
Cc1ccc(CN2CCC(C(=O)NC(C)C)CC2)cc1	-1	0	8	65*	-5	-4
Cc1ccc(N2C(=O)N(CC(=O)NC3CCCc4ccccc43)C(=O)C2C)cc1 (stereo not drawn)	1	0	-4	4	nt	nt
CCN1CCN(CCOc2cc(C)ccc2C(C)C)CC1	-2	0	-3	52*	-7	-2
CCOc1ccccc1-n1c(=S)sc2c(=O)n(-c3ccc(F)cc3)c(SC)nc21	2	0	-10	10	nt	nt
COc1cccc(NC(=O)c2sc3nc(N)c(C#N)c(-c4ccc(C(C)C)cc4)c3c2N)c1	1	0	-5	52*	-2	-8
O=C(Nc1cc(-c2ccccc2Oc2ccc(F)cc2)ccn1)C1CCOC1 (stereo not drawn)	3	1	26	22	nt	nt
O=C(CN1C(=O)C2C3C=CC(C3)C2C1=O)NCc1ccccc1Cl (stereo not drawn)	-1	0	-3	16	nt	nt
Cc1ccc(S(=O)(=O)Nc2n[nH]c3nc(C)cc(C)c23)cc1	-1	0	2	-1	nt	nt
